Experimental data published in PubChem BioAssay AID1845226 (National Center for Advancing Translational Sciences (NCATS), 2023).
Results filed as inconclusive are left out. A number with no mark means an inactive call. The source made the active and inactive calls. Calls follow the shape of the dose curve; as a rule, active = well fitted inhibition curve with a large enough effect; inconclusive = small, poorly fitted or top-dose-only effect; inactive = no such curve, though single readings can be large or run the other way.

Test: Confirmatory fluorescence-based thiol-reactive (MSTI) qHTS assay for identification of artifact compounds
Details: MSTI thiol-reactivity probe, 1 h; series mostly up to 39.2 µM; activity change, negative = inhibition: at the top concentration
Summary of the method: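 Compounds, dosed in qHTS format, were mixed with 4 uM MSTI probe in 1X PBS pH 7.4 containing 2% DMSO. After 1 hour at room temperature in the dark, fluorescence was measured.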
Potency is read from the fitted curve at half-maximal effect.

Row | Compound | activity change, negative = inhibition | Potency
1 | COc1ccc2oc(=O)cc(CN3CCN(C(=O)c4ccccc4F)CC3)c2c1 | 26.3% | –
2 | O=C(CCn1c(=O)c2cccn2c2cccnc21)N1CCN(c2ccccc2F)CC1 | 79.7% | –
3 | CCCC12CN3CC(C)(CN(C1)C3c1ccc(CC)cc1)C2=O (stereo not drawn) | 57.3% | –
4 | O=C(CSc1nccn1C1CCCC1)Nc1ccc(C(F)(F)F)cc1 | 40.6% | –
5 | COc1ccc(NC(=O)C(=O)Nc2ccc3nc4n(c(=O)c3c2)CCCCC4)c(OC)c1 | 122% | –
6 | COC(=O)c1c(NC(=O)COc2ccc(C(C)C)cc2)sc2c1CCCC2 | 34% | –
7 | Fc1ccc2c(c1)-c1nc(-c3ccccc3)cc(-c3ccccc3)c1CO2 | 138% | –
8 | COc1cc(NC(=O)c2ccc(C)cc2)ccc1NC(=O)c1cc2ccccc2o1 | 49.2% | –
9 | O=C1CC(c2ccc(O)c(O)c2)Oc2cc(O)cc(O)c21 (stereo not drawn) | -4.21% | –
10 | O=C(O)Cc1cc(I)c(Oc2cc(I)c(O)c(I)c2)c(I)c1 | -37.1% | –
11 | Cc1ccc(Cn2cc(CCC(=O)NC3CCCCC3)c3ccccc32)cc1 | 117% | –
12 | CC(C)c1nn2c(=O)cc(COC(=O)c3cccc(NC(=O)COc4ccc(F)cc4)c3)nc2s1 | 212% | –
13 | CCCCCCCCCCCCCCCC(=O)N[C@H](CN1CCOCC1)[C@H](O)c1ccccc1 | – | 12.2 µM (active)
14 | c1coc(-c2nc3cc4ccccc4cc3nc2-c2ccco2)c1 | – | 0.97 µM (active)
15 | CCOC(=O)c1c(NC(=O)c2ccc(S(=O)(=O)N(CC)CC)cc2)sc2c1CCCCC2 | 4.96% | –
16 | CC(=O)O[C@H]1C[C@@H]2CC[C@@H]3[C@H](CC[C@@]4(C)[C@H]3C[C@H](N3CC[N+](C)(C)CC3)[C@@H]4OC(C)=O)[C@@]2(C)C[C@@H]1N1CC[N+](C)(C)CC1 | 38.3% | –
17 | C/C(=C\c1ccc2c(c1)OCO2)C1Nc2cccc3cccc(c23)N1 | – | 3.07 µM (active)

Row | Compound | activity change, negative = inhibition | Potency
18 | CCOc1ccc(CNC(=O)c2cnc(SC)nc2CC)cc1 | 49.6% | –
19 | COc1ccccc1C(CC(=O)Nc1ccc(F)cc1)c1ccccc1 (stereo not drawn) | 283% [at 78.4 µM] | –
20 | Cc1ccc2cccc(NS(=O)(=O)c3ccccc3[N+](=O)[O-])c2n1 | – | 4.33 µM (active)
21 | COc1ccc(-c2ccc(CCC(=O)O)n2-c2ccccc2O)cc1 | – | 4.33 µM (active)
22 | COc1ccc(C(=O)NCC(=O)OCC(=O)c2cccc3ccccc23)cc1 | 106% | –
23 | Cc1c(C(=O)Nc2ccc(-n3c(C)nc4ccccc4c3=O)cc2)cccc1[N+](=O)[O-] | 104% | –
24 | COC(=O)c1ccc2nc(C)cc(Nc3ccc(O)cc3)c2c1 | -5.75% | –
25 | COc1ccc(C(=O)O)cc1Nc1nc2ccc(C)cc2n2cnnc12 | 25.2% | –
26 | CCOc1ccc(NC(=O)c2cnc(Nc3ccccc3OC)c3ccccc23)cc1 | 51.6% | –
27 | O=C(O)c1c(CNCc2cccc(F)c2)c2ccccc2n1Cc1ccccc1 | 66.1% | –
28 | Cc1c(O)cc(O)c2c(=O)c(-c3ccc(O)cc3)coc12 | 0.887% | –
29 | COc1ccc(C)cc1NC(=O)CN1C(=O)COc2ccc(S(=O)(=O)NC3CCCC3)cc21 | 104% | –
30 | O=C(O)c1ccccc1[N+](=O)[O-] | 10.1% | –
31 | CCSc1ncc(Cl)c(C(=O)Nc2c(C(=O)Nc3cccc(C)c3)oc3ccccc23)n1 | 6.11% | –
32 | O=S(=O)(Nc1ccc(S(=O)(=O)Nc2nccs2)cc1)c1ccc2ccccc2c1 | 160% | –
33 | CC(C)C(=O)SCCCCCCC(=O)Nc1nc(-c2ccccc2)cs1 | 30.7% | –
